The list is not random: actives were taken first. Their share in the collection is about 6.1%.
VP16 counter: VP16 counterscreen qHTS for inhibitors of ROR gamma transcriptional activity. Drosophila S2 Gal4-VP16 UAS-luciferase, luminescence, 20 h. Potency, µM (series often up to 53.6 µM), for inactives: at the top dose activity, negative = inhibition, most hits filed as inhibitors. 310,000 tested, 3.5% active. AID 2546, 2010;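 also: Gal4-VP16 expression switched on by copper sulfate through the metallothionein promoter; % is scaled to controls: 0 for no effect and ±100 for the full control effect; nearly all actives have a fitted effect of over 50% in size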
RORg inh: qHTS for inhibitors of ROR gamma transcriptional activity | Nuclear receptor ROR-gamma (Mus musculus), P51450 | Drosophila S2 Gal4-RORgamma UAS-luciferase reporter, 20 h | Potency, µM (titrated, usually from 53.6 µM), inactives show top-dose activity change, negative = inhibition, actives largely listed as inhibitors | 310,000 tested, 5.4% active | AID 2551, 2010; also: % is scaled to controls: 0 for no effect and ±100 for the full control effect; nearly all actives have a fitted effect of over 60% in size
Target sequence (P51450 whole entry, looked up, the tested form may be a part): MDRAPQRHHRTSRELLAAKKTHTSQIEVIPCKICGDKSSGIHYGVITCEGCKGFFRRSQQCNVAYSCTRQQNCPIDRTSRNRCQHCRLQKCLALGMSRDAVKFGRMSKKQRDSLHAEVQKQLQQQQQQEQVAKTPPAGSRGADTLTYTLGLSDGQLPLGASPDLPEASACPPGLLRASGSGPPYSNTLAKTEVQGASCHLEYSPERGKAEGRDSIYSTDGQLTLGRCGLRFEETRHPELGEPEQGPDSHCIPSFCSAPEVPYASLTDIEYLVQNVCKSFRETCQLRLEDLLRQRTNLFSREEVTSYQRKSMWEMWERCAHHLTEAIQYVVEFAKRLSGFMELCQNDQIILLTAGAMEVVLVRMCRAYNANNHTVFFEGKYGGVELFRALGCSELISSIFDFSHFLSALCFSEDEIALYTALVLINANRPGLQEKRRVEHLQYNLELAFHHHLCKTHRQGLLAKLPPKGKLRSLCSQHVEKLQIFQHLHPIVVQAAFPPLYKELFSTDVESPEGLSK
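Using a luciferase readout, inhibitors were identified by reduced reporter activity in Drosophila cells coexpressing a copper-inducible Gal4–ROR gamma fusion and UAS-driven Photinus luciferase, incubated 20 hr after 700 uM copper sulfate.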
HepG2 tox: qHTS for Inhibitors of TGF-b: Cytotox Counterscreen; HepG2 CAGA-GFP viability, ATP luminescence, 18 h; Potency, µM (highest dose often 46.1 µM), for inactives: at the top dose activity change, negative = cytotoxicity, hits mostly cytotoxic; 410,000 tested, 0.76% active; AID 588856, 2011
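HepG2 CAGA-GFP cells (1000/well, DMEM with 1% FBS) received compound, then TGF-beta at 500 pg/mL final, and were incubated 18 hours at 37 degrees C. Viability was read by CellTiter-Glo luminescence. Media-only wells were set as complete cell-killing and DMSO as no toxicity.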
S2 tox: Viability Counterscreen for Primary qHTS for Inhibitors of ATXN expression; S2 cells (HEK-293 line with an ATXN2-luciferase reporter) viability, CellTiter-Fluor protease fluorescence, 24 h; Potency, µM (titrated, usually from 56.7 µM), hits mostly cytotoxic; 400,000 tested, 0.49% active; AID 651635, 2014; also: nearly all actives have a fitted effect of over 40% in size
ATXN2 expr inh: Primary qHTS for Inhibitors of ATXN expression; 360,000 tested, 0.72% active; HEK-293 ATXN2-luciferase reporter, luminescence, 24 h; AID 1745845, 2022; Potency, µM (series often up to 57 µM), for the others: at the top dose activity change, negative = inhibition, usual class: inhibitors; also: % is scaled to controls: 0 for no effect and ±100 for the full control effect; nearly all actives have a fitted effect of over 55% in size
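ATXN2-luciferase reporter cells (luciferase flanked by upstream and downstream ATXN2 gene portions) were treated 24 h at 37 °C with compounds at up to 57 uM. SteadyGlo luminescence gave expression; GF-AFC fluorescence gave viability.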
TGFb inhibitor: qHTS for Inhibitors of TGF-b; HepG2 CAGA-GFP TGF-b/SMAD3 reporter, GFP fluorescence, 18 h; TGF-beta stimulated, 500 pg/mL final; Potency, µM (doses to about 46.1 µM), without a hit: top-dose activity, negative = inhibition, usual class: inhibitors; 410,000 tested, 1.2% active; also: % is scaled to controls: 0 for no effect and ±100 for the full control effect; nearly all actives have a fitted effect of over 65% in size
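Per well, imaged GFP fluorescence of HEPG2 CAGA-GFP cells gives the signal; cells get compound, then TGF-beta (500 pg/mL final), 18 h at 37 degrees C; %Activity versus -TGF-beta and +DMSO controls.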
* hit, by the source's call; i = inactive; ? = inconclusive; nt = no result shown; [ ] = another dose, or the depositor's remark. Calls follow the shape of the dose curve; as a rule, active = well fitted curve in the direction sought with a large enough effect; inconclusive = small, poorly fitted or top-dose-only effect, or another doubt; inactive = no such curve, though single readings can be large; an effect the other way counts as inactive or inconclusive. Potency is read from the fitted curve at half-maximal effect.

SMILES	VP16 counter	RORg inh	HepG2 tox	S2 tox	ATXN2 expr inh	TGFb inhibitor
CCN(CC)c1ccc(NC(=O)C2CCN(c3nnc(-n4cccc4)s3)CC2)c(C)c1	nt	nt	-27.4%	i	-1.8%	-7.5%
Clc1ccc(-c2nc(-c3ccccn3)no2)cc1Cl	-20.1%	-30.8%	-6.8%	i	?	-4.1%
O=C(CN1C(=O)C2(SCC(=O)N2c2cccc(Cl)c2)c2ccccc21)NC1CCCCC1 (centres undefined)	nt	nt	-1.3%	i	-5.9%	-4.4%
O=C(CNC(=O)c1ccc(S(=O)(=O)N2CCCC2)cc1)N/N=C/c1ccccc1Cl	-6.9%	?	25.6%	i	-7.8%	29.1%
COC(=O)N/N=C/c1ccc(-c2cc(Cl)cc(Cl)c2)o1	-7.3%	19.1%	-5.4%	i	8.6%	10.3%
COc1ccc(Cc2nnc(Nc3ccc(Cl)cc3)[nH]c2=O)cc1	1.6%	-16.0%	-20.6%	i	nt	?
O=C(NC(=S)Nc1ccccc1O)c1cccnc1	?	11.2µM*	-21.5%	i	-8.0%	0.8%
CCCCCC1Nc2cc(C(F)(F)F)c(S(N)(=O)=O)cc2S(=O)(=O)N1 (centres undefined)	nt	nt	nt	i	-0.9%	nt
O=S(=O)(c1ccc(NC(=S)Nc2ccccc2)cc1)N1CCOCC1	-7.1%	?	5.5%	i	1.9%	-9.6%
COCCn1cnc2c1-c1ccc(OC)c(c1)OC/C=C\COc1cccc-2c1	-18.4%	2.4%	-11.7%	nt	nt	-15.0%
CCOc1ccc(NC(=O)C2Cc3ccccc3N2C(=O)c2ccccc2)cc1 (centres undefined)	nt	nt	-22.6%	i	4.0%	-13.8%
COc1ccc(-n2nnnc2S(=O)(=O)Cc2ccc(C(=O)O)cc2)cc1	3.8%	-39.6%	-5.7%	?	?	-17.4%
CCn1c(SCc2ccc(Cl)cc2)nc2nc3c(cc2c1=O)CCCC3	?	12.6µM*	2.4%	i	-7.8%	0.0%
COc1ccc(/C=C(/C(=O)c2cccs2)N2C=CC=CC2=C(C#N)C#N)cc1	2.82µM*	2.24µM*	11.2µM*	?	nt	?
O=C(N/N=C/C1C(c2ccccc2)C1(Cl)Cl)c1cccc(Cl)c1 (centres undefined)	4.47µM*	2.82µM*	-32.3%	i	16.3%	?
CNC(=S)N1N=C(c2ccccc2)CC1c1ccccc1Cl (centres undefined)	-9.3%	17.8µM*	-2.5%	?	-6.9%	-4.5%
COc1cc(CO)ccc1OCC(=O)N1CCc2ccccc21	?	2.51µM*	-5.0%	i	7.6%	-1.8%
Cc1cc(C)nc(NN=C(c2ccccc2)c2ccccc2)n1	?	7.94µM*	-63.9%	i	nt	11.2µM*
Nc1ncnc2c1ncn2Cc1c(F)cccc1Cl	nt	nt	nt	i	8.7%	nt
Cc1cc(C)cc(NS(=O)(=O)c2ccc(NC(=S)NC(=O)c3ccc(Br)o3)cc2)c1	7.94µM*	3.55µM*	-84.7%	i	?	?
CCOc1ccc(-c2cnc3ccccc3n2)cc1	8.91µM*	3.55µM*	11.9%	nt	nt	-4.3%
O=C(N/N=C/c1ccc2c(c1)OCO2)c1cccnc1	18.0%	-22.7%	-4.2%	i	10.7%	-5.1%
O=C(Cn1cnc2ccccc21)N/N=C/c1cccs1	1.3%	-42.0%	8.5%	?	-10.9%	13.9%
CCCCOC(=O)c1c(C)oc2ccc(NS(=O)(=O)c3ccc(F)cc3C)cc12	nt	nt	-105.7%	?	?	14.1µM*
C=CCn1c(CCCOc2ccc(Cl)cc2Cl)n[nH]c1=S	5.62µM*	3.55µM*	-4.0%	i	3.9%	-2.8%
Cc1cccc(-c2noc(CCC(=O)NCc3ccco3)n2)c1	-3.7%	19.2%	-11.4%	i	1.1%	19.4%
COc1ccc(C(=O)NC(=S)Nc2ccc(N3CCCC3)cc2)cc1	7.08µM*	2µM*	-0.1%	i	-9.5%	31.8%

High-throughput results: PubChem BioAssay, National Center for Advancing Translational Sciences (NCATS)
